According to PubChem BioAssay:
For part of these data: Measured potencies and affinities stand elsewhere. The source made the active and inactive calls. Unless noted, how the calls were made is not given here.

Tests used:
[1] = antimalarial activity against Dd2 strain (AID 2302;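 active means growth inhibition above 50% at the single 2 µM test dose, taken to imply half-maximal potency below 2 µM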;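 further: 0% = DMSO untreated growth and 100% = chloroquine plus artemisinin killed control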); details: P. falciparum Dd2 in RBCs, LDH growth readout, 72 h; at 2 µM; hits give high values
[2] = HepG2 cytotoxicity, primary screen, cytotoxicity control for P. falciparum antimalarial project, cell-based, ATP luminescence (AID 2303;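 active means inhibition above 50%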;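 further: 0% = DMSO wells and 100% = digitonin-killed cells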); details: HepG2 viability, 24-48 h, at 10 µM, hits give high values
[3] = biological target: L-lactate dehydrogenase (Plasmodium falciparum (isolate CDC / Honduras)) (UniProt Q27743); assay: PfLDH activity inhibition – cell lysate, 3D7 strain, counter-screen for P. falciparum growth inhibition project (AID 2304);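 further: 0% = vehicle and 100% = reference inhibitor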; details: P. falciparum 3D7 crude extract, LDH APAD/NBT absorbance; at 2 µM; hits give high values
[4] = inhibition of 3D7 malaria parasite growth – strain 3D7 (AID 2306);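 further: 0% = DMSO wells and 100% = chloroquine plus artemisinin control wells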; details: P. falciparum 3D7 erythrocytic growth, LDH absorbance, 72 h; at 2 µM; hits give high values
[5] = biological target: Calcium-dependent protein kinase 1 (Plasmodium falciparum (isolate 3D7)) (UniProt P62344); assay: PfCDPK1 kinase inhibitors, biochemical, TCAMS library (AID 1159585; cut-off not given, nearly all actives have IC50 up to about 0.98 µM;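 further: inhibitors leave more ATP so luminescence rises with inhibition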); details: recombinant PfCDPK1, Kinase-Glo ATP depletion luminescence
[6] = biological target: Plasmodium falciparum protein kinase 6 (PK6, PF3D7_1337100) (UniProt Q8IDW1); assay: PfPK6 kinase inhibitors, biochemical, TCAMS library (AID 1159586); details: recombinant PfPK6, Kinase-Glo ATP depletion luminescence
[7] = biological target: Protein kinase 7 (PK7), Plasmodium falciparum 3D7 (PF3D7_0213400) (UniProt Q7YTF7); assay: inhibition of Plasmodium PK7 catalytic activity – biochemical, TCAMS antimalarial set, Kinase-Glo luminescence (AID 1159587); details: recombinant PfPK7, Kinase-Glo ATP depletion luminescence
[8] = biological target: Calcium-dependent protein kinase 4 (Plasmodium falciparum (isolate 3D7)) (UniProt Q8IBS5); assay: PfCDPK4 kinase inhibitors, biochemical, TCAMS library (AID 1159588; cut-off not given, nearly all actives have IC50 up to about 0.91 µM); details: recombinant PfCDPK4, Kinase-Glo ATP depletion luminescence
Calcium-dependent protein kinase 4 (Plasmodium falciparum (isolate 3D7)), sequence (Q8IBS5 whole entry, looked up): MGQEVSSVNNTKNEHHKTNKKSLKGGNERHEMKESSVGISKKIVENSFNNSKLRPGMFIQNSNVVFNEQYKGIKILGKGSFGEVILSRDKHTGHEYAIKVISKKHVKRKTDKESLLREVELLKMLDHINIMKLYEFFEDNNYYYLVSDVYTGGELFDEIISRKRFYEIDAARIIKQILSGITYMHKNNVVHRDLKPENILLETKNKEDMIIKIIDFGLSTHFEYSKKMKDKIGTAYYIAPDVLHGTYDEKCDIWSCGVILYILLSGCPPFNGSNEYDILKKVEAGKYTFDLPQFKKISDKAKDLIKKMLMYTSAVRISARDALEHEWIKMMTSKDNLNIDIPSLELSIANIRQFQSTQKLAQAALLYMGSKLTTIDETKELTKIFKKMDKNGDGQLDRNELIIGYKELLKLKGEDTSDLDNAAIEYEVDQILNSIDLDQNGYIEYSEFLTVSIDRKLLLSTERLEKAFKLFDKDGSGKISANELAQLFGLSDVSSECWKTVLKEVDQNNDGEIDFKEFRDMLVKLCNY

Calcium-dependent protein kinase 1 (Plasmodium falciparum (isolate 3D7)), sequence (P62344 whole entry, looked up): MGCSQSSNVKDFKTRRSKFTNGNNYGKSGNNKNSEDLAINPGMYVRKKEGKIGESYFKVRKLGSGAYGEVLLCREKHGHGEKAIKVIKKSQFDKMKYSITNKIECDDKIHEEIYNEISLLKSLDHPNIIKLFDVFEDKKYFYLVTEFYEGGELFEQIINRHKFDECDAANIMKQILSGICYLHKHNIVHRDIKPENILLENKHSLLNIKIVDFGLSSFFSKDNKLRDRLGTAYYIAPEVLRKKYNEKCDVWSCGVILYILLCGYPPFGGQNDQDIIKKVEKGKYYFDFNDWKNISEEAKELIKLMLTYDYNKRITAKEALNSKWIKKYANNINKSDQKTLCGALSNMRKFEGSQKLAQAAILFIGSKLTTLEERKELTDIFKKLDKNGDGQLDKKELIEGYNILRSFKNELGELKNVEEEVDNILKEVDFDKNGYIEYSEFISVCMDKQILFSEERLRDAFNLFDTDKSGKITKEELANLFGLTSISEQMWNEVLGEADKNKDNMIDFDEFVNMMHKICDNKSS
Protein kinase 7 (PK7), Plasmodium falciparum 3D7 (PF3D7_0213400), sequence (Q7YTF7 1-343): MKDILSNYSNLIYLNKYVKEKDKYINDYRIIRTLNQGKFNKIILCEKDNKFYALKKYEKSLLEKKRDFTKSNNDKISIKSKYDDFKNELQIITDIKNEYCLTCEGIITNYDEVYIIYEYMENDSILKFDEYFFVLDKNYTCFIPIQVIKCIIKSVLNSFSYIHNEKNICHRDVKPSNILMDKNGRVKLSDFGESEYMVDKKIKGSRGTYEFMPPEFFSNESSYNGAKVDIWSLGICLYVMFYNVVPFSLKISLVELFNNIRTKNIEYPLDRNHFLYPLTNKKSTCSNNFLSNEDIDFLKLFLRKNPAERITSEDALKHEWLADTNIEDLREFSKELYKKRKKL
L-lactate dehydrogenase (Plasmodium falciparum (isolate CDC / Honduras)), sequence (Q27743 whole entry, looked up): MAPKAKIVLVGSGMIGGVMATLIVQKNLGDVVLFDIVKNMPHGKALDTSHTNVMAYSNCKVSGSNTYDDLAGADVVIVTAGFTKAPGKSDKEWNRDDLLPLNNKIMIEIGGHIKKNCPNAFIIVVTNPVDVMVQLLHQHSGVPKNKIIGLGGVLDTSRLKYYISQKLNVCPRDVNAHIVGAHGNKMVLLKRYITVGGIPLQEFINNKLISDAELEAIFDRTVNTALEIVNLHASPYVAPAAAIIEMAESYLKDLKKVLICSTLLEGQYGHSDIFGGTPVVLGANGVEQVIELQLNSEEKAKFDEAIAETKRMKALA
Plasmodium falciparum protein kinase 6 (PK6, PF3D7_1337100), sequence (Q8IDW1 1-305): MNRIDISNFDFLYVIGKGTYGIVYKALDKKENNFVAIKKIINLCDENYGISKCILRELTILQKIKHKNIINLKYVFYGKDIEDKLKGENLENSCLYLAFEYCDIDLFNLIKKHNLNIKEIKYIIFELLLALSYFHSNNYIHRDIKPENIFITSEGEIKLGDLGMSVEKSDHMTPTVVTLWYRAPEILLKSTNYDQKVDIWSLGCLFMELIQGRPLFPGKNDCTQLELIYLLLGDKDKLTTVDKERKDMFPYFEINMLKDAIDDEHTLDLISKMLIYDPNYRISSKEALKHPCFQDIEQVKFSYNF

CCC(C)c1ccc(NC(=O)c2ccc(S(=O)(=O)Nc3ccc(OC)c(N4CCN(CC5CC5)CC4)c3)cc2)cc1 (configuration not stated)
inactive: growth inhibition [1] 17% | inhibition [2] 24% | inhibition [3] -2% | outcome [5] | outcome [6] | outcome [7] | outcome [8]
active: growth inhibition [4] 94%

O=C(Nc1ccc(Cl)c(Cl)c1)N1CCc2cc3nccc(N4CCN5CCC[C@H]5C4)c3cc21
inactive: inhibition [2] 2% | inhibition [3] -7% | outcome [5] | outcome [6] | outcome [7] | outcome [8]
active: growth inhibition [1] 75% | growth inhibition [4] 100%

CC(=O)Nc1ccc(S(=O)(=O)N(Cc2cccc(Oc3ccccc3)c2)C2CCN(C/C=C(\C)CCC=C(C)C)CC2)cc1
inactive: inhibition [2] 22% | inhibition [3] 0% | outcome [5] | outcome [6] | outcome [7] | outcome [8]
active: growth inhibition [1] 99% | growth inhibition [4] 100%

COc1ccc(-c2cccc(NC(=O)c3cccc(Cl)c3)c2)cc1CN1CCCC1
active: growth inhibition [1] 66% | growth inhibition [4] 99%
inactive: inhibition [2] 45% | inhibition [3] 1% | outcome [5] | outcome [6] | outcome [7] | outcome [8]

CS(=O)(=O)CCNCc1nc(-c2ccc3c(Nc4ccc(Oc5ccccn5)cc4)ccnc3c2)cs1
active: growth inhibition [1] 89% | growth inhibition [4] 100%
inactive: inhibition [2] 9% | inhibition [3] -1% | outcome [5] | outcome [6] | outcome [7] | outcome [8]

COc1nc2c(CCN3CCC(NCc4ccc5c(c4)NC(=O)CO5)CC3)c(Cl)cnc2cc1F
inactive: growth inhibition [1] 21% | inhibition [2] 15% | inhibition [3] 6% | outcome [5] | outcome [6] | outcome [7] | outcome [8]
active: growth inhibition [4] 99%

CC(C)=C(C(=O)OCc1ccccc1)N1C(=O)[C@@H](NC(c2ccccc2)(c2ccccc2)c2ccccc2)[C@H]1[S@@](=O)CC(=O)OC(C)(C)C
inactive: inhibition [2] -2% | inhibition [3] -4% | outcome [5] | outcome [6] | outcome [7] | outcome [8]
active: growth inhibition [1] 78% | growth inhibition [4] 92%

CCOCCCn1c(=N)c(C(=O)NCc2ccc(F)cc2)cc2c(=O)n3cccc(C)c3nc21
inactive: growth inhibition [1] 40% | inhibition [2] 21% | inhibition [3] 5% | outcome [5] | outcome [6] | outcome [7] | outcome [8]
active: growth inhibition [4] 101%

CCN(CCCN1CCCCC1)c1nc(C)cc(Nc2ccc(Cl)cc2)n1
active: growth inhibition [1] 92% | growth inhibition [4] 98%
inactive: inhibition [2] 30% | inhibition [3] 3% | outcome [5] | outcome [6] | outcome [7] | outcome [8]

O=C(/C=C/c1ccc(Cl)cc1)NCCCCCN1CCC(C(=O)Nc2ccc(Cl)cc2)CC1
active: growth inhibition [4] 99%
inactive: growth inhibition [1] -1% | inhibition [2] 27% | inhibition [3] 8% | outcome [5] | outcome [6] | outcome [7] | outcome [8]

O=C(Nc1cccc(-c2ccc(-c3nc4ccc(C(F)(F)F)cc4[nH]3)cc2)c1)Nc1ccc(F)c(F)c1F
inactive: inhibition [2] 45% | inhibition [3] -2% | outcome [5] | outcome [6] | outcome [7] | outcome [8]
active: growth inhibition [1] 99% | growth inhibition [4] 102%

Cc1nc2nc(N)nc(N)c2c(C)c1Cc1ccccc1
inactive: growth inhibition [1] 0% | inhibition [3] 3% | outcome [5] | outcome [6] | outcome [7] | outcome [8]
active: inhibition [2] 62% | growth inhibition [4] 95%

CC1(C)CCNc2cc(NC(=O)c3ccc(-c4ncccc4C(F)(F)F)cc3)ccc21
inactive: inhibition [2] 7% | inhibition [3] -3% | outcome [5] | outcome [6] | outcome [7] | outcome [8]
active: growth inhibition [1] 86% | growth inhibition [4] 97%

N=c1n(CCN2CCCCC2)c2ccccc2n1CC(O)c1ccc(Cl)c(Cl)c1 (configuration not stated)
active: growth inhibition [1] 97% | inhibition [2] 50% | growth inhibition [4] 97%
inactive: inhibition [3] -2% | outcome [5] | outcome [6] | outcome [7] | outcome [8]

COc1ccc2nccc([C@@H](O)CN3CCC(NCc4ccc(OC)c(NC=O)c4)CC3)c2c1
inactive: growth inhibition [1] -1% | inhibition [2] 0% | inhibition [3] 3% | outcome [5] | outcome [6] | outcome [7] | outcome [8]
active: growth inhibition [4] 97%

O=C(/C=C/c1ccc(Cl)c(Cl)c1)NCCCCN1CCCN(C(=O)Nc2cc(Cl)cc(Cl)c2)CC1
active: growth inhibition [4] 97%
inactive: growth inhibition [1] 1% | inhibition [2] 21% | inhibition [3] 2% | outcome [5] | outcome [6] | outcome [7] | outcome [8]

CCCOc1cc(O)c(-c2n[nH]c(C)c2Oc2ccccc2)cc1CC
inactive: growth inhibition [1] 46% | inhibition [2] -14% | inhibition [3] 1% | outcome [5] | outcome [6] | outcome [7] | outcome [8]
active: growth inhibition [4] 91%

Cc1[nH]c(C)c(-c2ccc(OCCSc3ccncc3)cc2)c(=O)c1Br
active: growth inhibition [1] 95% | growth inhibition [4] 95%
inactive: inhibition [2] -6% | inhibition [3] -6% | outcome [5] | outcome [6] | outcome [7] | outcome [8]

Cc1cccc2[nH]c(-c3ccc(-c4cccc(NC(=O)Nc5ccsc5)c4)cc3)nc12
inactive: growth inhibition [1] 24% | inhibition [2] 24% | inhibition [3] 8% | outcome [5] | outcome [6] | outcome [7] | outcome [8]
active: growth inhibition [4] 101%

Cc1cc(NN=Cc2ccccc2Cl)c2ccccc2n1
active: growth inhibition [4] 102%
inactive: growth inhibition [1] 30% | inhibition [2] -3% | inhibition [3] 2% | outcome [5] | outcome [6] | outcome [7] | outcome [8]

COc1ccccc1CNc1nc(Nc2ccccc2C)nc2ccccc12
inactive: inhibition [2] 24% | inhibition [3] -1% | outcome [5] | outcome [6] | outcome [7] | outcome [8]
active: growth inhibition [1] 67% | growth inhibition [4] 101%

Cc1cnc(Nc2ccccc2)nc1NCCC(=O)Nc1ccccc1
inactive: growth inhibition [1] 7% | inhibition [2] 10% | inhibition [3] 3% | outcome [5] | outcome [6] | outcome [7] | outcome [8]
active: growth inhibition [4] 89%

COc1ccc(OCc2ccccn2)c(C2CCN(CCCCNC(=O)c3ccc(NC(=O)c4ccc(Cl)cc4)cc3)CC2)c1
inactive: inhibition [2] 18% | inhibition [3] 4% | outcome [5] | outcome [6] | outcome [7] | outcome [8]
active: growth inhibition [1] 71% | growth inhibition [4] 98%

Cc1cccc2[nH]c(-c3cccc(-c4cccc(NC(=O)c5ccc(=O)[nH]n5)c4)c3)nc12
inactive: growth inhibition [1] 32% | inhibition [2] 10% | inhibition [3] -1% | outcome [5] | outcome [6] | outcome [7] | outcome [8]
active: growth inhibition [4] 101%

Cn1nc(-c2ccc(NC(=O)Nc3cc(C(F)(F)F)ccc3F)c(F)c2)c2cnc(NCCCn3ccnc3)nc21
inactive: inhibition [2] 45% | inhibition [3] 0% | outcome [5] | outcome [6] | outcome [7] | outcome [8]
active: growth inhibition [1] 97% | growth inhibition [4] 100%

COc1cc([N+](=O)[O-])ccc1NC(=O)Nc1ccc(OC(F)(F)F)cc1
inactive: inhibition [2] 14% | inhibition [3] 3% | outcome [5] | outcome [6] | outcome [7] | outcome [8]
active: growth inhibition [1] 72% | growth inhibition [4] 84%

COc1ccc2nccc([C@@H](O)CN3CCC(NCc4ccc5c(c4)oc(=S)n5C)CC3)c2c1
active: growth inhibition [1] 68% | growth inhibition [4] 100%
inactive: inhibition [2] 14% | inhibition [3] -6% | outcome [5] | outcome [6] | outcome [7] | outcome [8]

Nc1nc(N)c2c(ccc3c2ccn3Cc2ccc(OCc3ccccc3)cc2)n1
inactive: growth inhibition [1] 1% | inhibition [2] 5% | inhibition [3] -2% | outcome [5] | outcome [6] | outcome [7] | outcome [8]
active: growth inhibition [4] 98%

CCC1CCCCN1S(=O)(=O)c1ccc(OC)c(N2CCN(C(=O)C(Cl)(Cl)Cl)CC2)c1 (configuration not stated)
inactive: growth inhibition [1] 29% | inhibition [2] 9% | inhibition [3] 5% | outcome [5] | outcome [6] | outcome [7] | outcome [8]
active: growth inhibition [4] 89%

CC(O)CNc1nc2ccccc2n1CC(=O)Nc1cccc(C(=O)Nc2cccc(C(F)(F)F)c2)c1 (configuration not stated)
inactive: inhibition [2] 2% | inhibition [3] 0% | outcome [5] | outcome [6] | outcome [7] | outcome [8]
active: growth inhibition [1] 95% | growth inhibition [4] 99%

COc1cc2c(c(OC)c1[N+](=O)[O-])C=CC1(O2)N(C)c2ccc([N+](=O)[O-])cc2C1(C)C (configuration not stated)
inactive: inhibition [2] -13% | inhibition [3] -5% | outcome [5] | outcome [6] | outcome [7] | outcome [8]
active: growth inhibition [1] 89% | growth inhibition [4] 92%

Cn1cncc1CNCc1ccc(-c2cccc(-c3nc4ccccc4[nH]3)c2)cc1
inactive: inhibition [2] 19% | inhibition [3] -1% | outcome [5] | outcome [6] | outcome [7] | outcome [8]
active: growth inhibition [1] 92% | growth inhibition [4] 101%

CCn1cnc2c(N3CCCCS3(=O)=O)cc(C(=O)N[C@@H](Cc3ccccc3)[C@H](O)CNC3CCOCC3)cc21
inactive: inhibition [2] 7% | inhibition [3] 6% | outcome [5] | outcome [6] | outcome [7] | outcome [8]
active: growth inhibition [1] 87% | growth inhibition [4] 99%

COc1ccc(C(=O)N2CCN(c3ccc([N+](=O)[O-])c(NC4CC4)c3)CC2)cc1Br
inactive: inhibition [2] 6% | inhibition [3] 5% | outcome [5] | outcome [6] | outcome [7] | outcome [8]
active: growth inhibition [1] 68% | growth inhibition [4] 99%

COc1nc(Nc2cccc(C)c2)nc(OC)n1
inactive: growth inhibition [1] -5% | inhibition [2] 46% | inhibition [3] 1% | outcome [5] | outcome [6] | outcome [7] | outcome [8]
active: growth inhibition [4] 94%

N#CC(c1cccc(Cl)c1)c1ccc2c(C(F)(F)F)cc(C(F)(F)F)nc2n1 (configuration not stated)
inactive: inhibition [3] 4% | outcome [5] | outcome [6] | outcome [7] | outcome [8]
active: growth inhibition [1] 97% | inhibition [2] 52% | growth inhibition [4] 96%

CC(=O)Nc1cccc(NC(=O)CSc2ccc(-c3nc4ccccc4[nH]3)cn2)c1
active: growth inhibition [1] 73% | growth inhibition [4] 97%
inactive: inhibition [2] 22% | inhibition [3] -4% | outcome [5] | outcome [6] | outcome [7] | outcome [8]

O=C(Nc1ccccc1)N(Cc1ccc(-c2ccc(CNCc3ccc4c(c3)OCO4)cc2)cc1)C1CCN(Cc2ccccc2)CC1
inactive: growth inhibition [1] 41% | inhibition [2] 21% | inhibition [3] -1% | outcome [5] | outcome [6] | outcome [7] | outcome [8]
active: growth inhibition [4] 98%

O=C(Nc1ccc2c(c1)OCO2)NC1CCN(c2ccnc(NCc3ccc(F)cc3)n2)CC1
active: growth inhibition [4] 88%
inactive: growth inhibition [1] 15% | inhibition [2] 33% | inhibition [3] 3% | outcome [5] | outcome [6] | outcome [7] | outcome [8]
